The sample as a whole holds a higher share of hits than the screen did.
IL-1B inflam inh – inhibitors of inflammasome signaling (IL-1 beta secretion); THP-1 LPS/ATP IL-1B secretion, AlphaLISA, 16 h; active compounds read low; activity change, % at 57.5 µM; 360,000 compounds, 4.7% hits; AID 743279; in the data active = activity change below about -50%; inconclusive = mostly about -30% to -49%
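Secreted IL-1B measured by AlphaLISA bead assay after 16 h compound exposure of THP-1 cells; compounds (final up to 57.5 uM) added 1 h before LPS (250 ng/mL) and ATP (1.25 mM) stimulation; lower signal means less secretion.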
ALOX12 inh – inhibitors of human 12S-lipoxygenase ALOX12; purified 12hLO, xylenol orange hydroperoxide absorbance; Potency, µM (series often up to 108 µM), for the others: top-dose activity change, negative = inhibition, usual class: inhibitors; 580,000 compounds, 1.1% hits; AID 1671190; P18054; also: potency is read from the fitted curve at half-maximal effect
Target sequence (P18054 whole entry, looked up): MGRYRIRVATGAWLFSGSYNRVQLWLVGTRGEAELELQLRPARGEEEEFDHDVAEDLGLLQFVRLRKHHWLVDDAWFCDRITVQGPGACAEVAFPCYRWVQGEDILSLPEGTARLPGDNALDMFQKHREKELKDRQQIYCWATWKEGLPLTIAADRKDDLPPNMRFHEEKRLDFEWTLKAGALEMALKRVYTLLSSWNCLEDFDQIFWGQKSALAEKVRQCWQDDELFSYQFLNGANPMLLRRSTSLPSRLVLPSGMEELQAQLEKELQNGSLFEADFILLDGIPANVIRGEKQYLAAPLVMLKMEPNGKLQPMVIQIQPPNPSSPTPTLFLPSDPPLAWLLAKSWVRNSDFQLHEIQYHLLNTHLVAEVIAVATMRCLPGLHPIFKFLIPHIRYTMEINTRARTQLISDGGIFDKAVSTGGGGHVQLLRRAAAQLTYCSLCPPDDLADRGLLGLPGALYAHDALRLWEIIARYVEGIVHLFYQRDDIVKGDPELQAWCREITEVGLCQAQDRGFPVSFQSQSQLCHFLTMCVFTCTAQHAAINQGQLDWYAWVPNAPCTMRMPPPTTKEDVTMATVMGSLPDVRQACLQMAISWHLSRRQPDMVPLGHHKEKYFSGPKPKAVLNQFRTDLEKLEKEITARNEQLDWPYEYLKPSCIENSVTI
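Hydroperoxide product was detected by ferrous iron/xylenol orange as the 573 to 405 nm absorbance ratio. Arachidonic acid at 40 uM (final) was turned over for 30 min at room temperature by 150 nM human 12hLO, pH 7.0 Hepes buffer, after 15 min compound preincubation.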
DT40 TDP1 CPT – DT40-hTDP1 cell growth loss with CPT | chicken DT40 Tdp1-/-;hTDP1 cells + 20 nM CPT, ATP luminescence, 48 h | AID 686979 | 420,000 compounds, 12% hits | Potency, µM (highest dose often 46.2 µM), inactives show top-dose activity change, negative = growth inhibition, actives largely listed as inhibitors; also: potency is read from the fitted curve at half-maximal effect; nearly all actives have a fitted effect of over 55% in size
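Cell growth measured by CellTiter-Glo luminescence after a minimum 48 h, 37 C compound exposure with 20 nM CPT in Tdp1-knockout DT40 cells stably expressing hTDP1, seeded 400/well; qHTS titration format.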
HT1080 IDH1KD tx – kills HT-1080 cells with IDH1 knockdown | 360,000 compounds, 2% hits | HT-1080 IDH1 knockdown viability, ATP luminescence, 48 h | Potency, µM (series often up to 46.1 µM), inactives show at the top dose activity, negative = toxicity, hits mostly cytotoxic | AID 686971;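 also: potency is read from the fitted curve at half-maximal effect; 0% = DMSO wells and -100% = cell-free medium wells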
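Using the IDH1-knockdown HT-1080 line run in the same batch and compound series as the NT line, viability after 48 h at 37 °C was determined by CellTiter-Glo luminescence and expressed as % activity.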
TDP1 cell noCPT – qHTS for Inhibitors of human tyrosyl-DNA phosphodiesterase 1 (TDP1): qHTS in cells in absence of CPT; DT40 Tdp1-/- hTDP1 cells, no CPT, ATP luminescence, 48 h; Potency, µM (doses to about 46.2 µM), for inactives: at the highest dose activity change, negative = growth inhibition, actives largely listed as inhibitors; 420,000 compounds, 15% hits; AID 686978, 2013; also: potency is read from the fitted curve at half-maximal effect; nearly all actives have a fitted effect of over 55% in size
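Chicken DT40 Tdp1-/- cells stably complemented with human TDP1 were seeded at 400 cells/well with DMSO in place of 20 nM camptothecin. After compound pinning, cells grew at least 48 hr at 37 °C; viability read by CellTiter-Glo luminescence.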
HT1080NT lethal – kills 2HG-producing HT-1080-NT fibrosarcoma cells; HT-1080-NT fibrosarcoma viability, CellTiter-Glo ATP luminescence, 48 h; Potency, µM (titrated, usually from 46.1 µM), for inactives: top-dose activity, negative = less viability, actives largely listed as cytotoxic; 360,000 compounds, 1.6% hits; AID 686970;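 also: NT is the 2HG producing partner of a matched IDH1 knockdown line; potency is read from the fitted curve at half-maximal effect; 0% = DMSO-treated cells and -100% = media-only wells without cells; nearly all actives have a fitted effect of over 55% in size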
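Viability by CellTiter-Glo luminescence after 48 h compound exposure at 37C of HT-1080-NT cells (750/well, RPMI, 5% FBS). % activity scaled between DMSO wells and medium-only wells, then curve-fitted and categorized by curve class.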
Numbers without * were called inactive; [ ] = remark or other dose. Unless noted, calls follow the shape of the dose curve; as a rule, active = well fitted curve in the direction sought with a large enough effect; inconclusive = small, poorly fitted or top-dose-only effect, or another doubt; inactive = no such curve, though single readings can be large; an effect the other way counts as inactive or inconclusive. Unless noted, % is scaled to controls: 0 for no effect and ±100 for the full control effect.

For C[C@@H]1CN([C@H](C)CO)C(=O)c2cc(NC(=O)Nc3ccc(F)cc3)ccc2O[C@@H](C)CCCCO[C@H]1CN(C)Cc1ccc(C(=O)O)cc1 the results were IL-1B inflam inh 22, ALOX12 inh -7%, DT40 TDP1 CPT 0%, HT1080 IDH1KD tx 4%, TDP1 cell noCPT -34% and HT1080NT lethal -1%.
`CS(=O)(=O)c1nc(-c2ccccc2)cc(C(F)(F)F)n1` gave IL-1B inflam inh -96*, ALOX12 inh -3%, DT40 TDP1 CPT 1µM*, HT1080 IDH1KD tx 12µM*, TDP1 cell noCPT 1.2µM* and HT1080NT lethal 21µM*.
For O=C(N[C@H]1CCCNC1=O)C1=C[C@@H](NS(=O)(=O)c2cccs2)[C@@H](O)[C@H](O)C1 the results were ALOX12 inh 45%[176 µM].
Cn1cnc(S(=O)(=O)N2CCC(N3C(=O)C4(CCCCC4)C3c3ccncc3)CC2)c1 (centres undefined) was read as ALOX12 inh 9%.
`O=C(NNc1c2ccccc2nc2ccccc12)c1ccc(O)cc1O` gave IL-1B inflam inh -51*, ALOX12 inh -7%, DT40 TDP1 CPT inconclusive, HT1080 IDH1KD tx inconclusive, TDP1 cell noCPT 16µM* and HT1080NT lethal inconclusive.
Screening CC1=C(C(=O)OC2CCCC2)C(c2c(F)cccc2Cl)CC(=O)N1 (centres undefined) returned ALOX12 inh 6%, DT40 TDP1 CPT inconclusive and TDP1 cell noCPT 15µM*.
Screening CC(C)CCC(=O)N1CC(C(=O)N(C)C)C2(CCOCC2)C1 (centres undefined) returned ALOX12 inh 47%.
`COc1cc2ncc(C(=O)c3ccccc3)c(N3CCN(Cc4ccccc4)CC3)c2cc1OC` gave IL-1B inflam inh -77*, ALOX12 inh 11%, DT40 TDP1 CPT inconclusive, HT1080 IDH1KD tx -30%, TDP1 cell noCPT 18µM* and HT1080NT lethal inconclusive.
`COc1ccc(-c2oc3ncn(CCN4CCOCC4)c(=N)c3c2-c2ccc(OC)cc2)cc1` gave IL-1B inflam inh -53*, ALOX12 inh 0%, DT40 TDP1 CPT 16µM*, HT1080 IDH1KD tx inconclusive, TDP1 cell noCPT 13µM* and HT1080NT lethal inconclusive.
For COc1cc2ccccc2cc1C(=O)N/N=C/c1cccnc1 the results were IL-1B inflam inh -11, ALOX12 inh 3%, DT40 TDP1 CPT 15µM*, HT1080 IDH1KD tx inconclusive, TDP1 cell noCPT inconclusive and HT1080NT lethal -12%.
For Cc1cc(C)c(C#N)c(SCC(=O)C(C)(C)C)n1 the results were IL-1B inflam inh 19, ALOX12 inh 10%, DT40 TDP1 CPT -1%, HT1080 IDH1KD tx 14%, TDP1 cell noCPT -9% and HT1080NT lethal 8%.
Screening CCN(c1cccc(C)c1)S(=O)(=O)c1ccc(N2CCCCS2(=O)=O)cc1 returned ALOX12 inh 0%, DT40 TDP1 CPT 13µM* and TDP1 cell noCPT 23µM*.
Screening Cc1cccc(N2CCN(CCCNC(=O)Cn3ncc4c([nH]c5ccccc54)c3=O)CC2C)c1 (centres undefined) returned ALOX12 inh inconclusive, DT40 TDP1 CPT inconclusive and TDP1 cell noCPT 18µM*.
Screening CC(=O)c1csc(NC(=O)Cn2ccc(=O)n(C)c2=O)n1 returned ALOX12 inh 11%.
CC(CCC(=O)NN)C1CCC2C3CCC4CC(O)CCC4(C)C3CCC12C (centres undefined) was read as IL-1B inflam inh 0, ALOX12 inh -16%, DT40 TDP1 CPT 1%, HT1080 IDH1KD tx -11%, TDP1 cell noCPT 26µM* and HT1080NT lethal -1%.
CCOc1c(C(=O)OC)sc2ccc(NC(=O)c3ccccc3F)cc12 was read as ALOX12 inh 1%.
Screening Cc1ccc(CNC(=O)c2c(O)nc3ccccn3c2=O)cc1 returned ALOX12 inh inconclusive, DT40 TDP1 CPT inconclusive and TDP1 cell noCPT 29µM*.
`CC(=O)c1ccc2c(c1)OCCOCCOc1ccccc1OCCOCCO2` gave IL-1B inflam inh -15, ALOX12 inh 0%, DT40 TDP1 CPT 18µM*, HT1080 IDH1KD tx -4%, TDP1 cell noCPT 23µM* and HT1080NT lethal -15%.
`CC(Nc1ccc(-c2nc(CCCc3ccccc3)no2)cn1)c1cnn(C)c1` (centres undefined) gave ALOX12 inh 4%.
Screening COc1ccc(C(=O)NC(C(=O)NC(C)C(C)C)C2CCN(C(=O)CC(C)(C)C)CC2)cc1 (centres undefined) returned ALOX12 inh 43%.
For COc1ccccc1CCNC(=O)c1csc(NC(C)C)n1 the results were ALOX12 inh 25%.
For Cc1ccc(CN2C(=O)CCC2C(=O)NCCCN2CCC(C)CC2)cc1 (centres undefined) the results were IL-1B inflam inh -7, ALOX12 inh 167%, DT40 TDP1 CPT 20%, HT1080 IDH1KD tx 1%, TDP1 cell noCPT 10% and HT1080NT lethal 8%.
Screening Cc1cc(C)c2c(=O)cc(C(=O)Nc3ccc(OC(F)F)cc3)oc2c1 returned ALOX12 inh -16%.
Screening Cc1ccc(S(=O)(=O)/N=C2\SC(CC(=O)Nc3ccc(F)cc3)C(=O)N2c2ccccc2)cc1 (centres undefined) returned IL-1B inflam inh 14, ALOX12 inh -18%, DT40 TDP1 CPT -2%, HT1080 IDH1KD tx 1%, TDP1 cell noCPT -17% and HT1080NT lethal -1%.
`O=C1N[C@@H](c2ccccc2)COC(=O)[C@H](Cc2ccc(F)cc2)CC/C=C/C[C@@H]1CC(=O)N(CCO)Cc1ccccc1` gave IL-1B inflam inh 0, ALOX12 inh -13%, DT40 TDP1 CPT inconclusive, HT1080 IDH1KD tx inconclusive, TDP1 cell noCPT 16µM* and HT1080NT lethal inconclusive.
Screening CC1CCc2cc(F)ccc2N1C(=O)c1cc2nc(-c3ccco3)cc(C(F)(F)F)n2n1 (centres undefined) returned IL-1B inflam inh -4, ALOX12 inh 486%, DT40 TDP1 CPT inconclusive, HT1080 IDH1KD tx -16%, TDP1 cell noCPT inconclusive and HT1080NT lethal -15%.
`CO/N=C/C=C1/N(C)c2ccccc2C1(C)C` gave IL-1B inflam inh -19, ALOX12 inh -13%, DT40 TDP1 CPT inconclusive, HT1080 IDH1KD tx 9%, TDP1 cell noCPT -6% and HT1080NT lethal 0%.
`CC(C)N(Cc1ccccc1)C(=O)CN1C(=O)CSc2ccc(S(=O)(=O)N3CCCC3)cc21` gave ALOX12 inh -2%, DT40 TDP1 CPT 12µM* and TDP1 cell noCPT -82%.
`O=C1CCN(C(=O)Nc2ccccc2)CCCC(c2nc(-c3cccnc3)no2)CCN1` (centres undefined) gave ALOX12 inh 36%.
`Nc1cccc(S(=O)(=O)c2cccc(N)c2)c1` gave IL-1B inflam inh 2, ALOX12 inh -18%, DT40 TDP1 CPT -5%, HT1080 IDH1KD tx -3%, TDP1 cell noCPT -9% and HT1080NT lethal 0%.
Screening O=C(/C=C/c1ccco1)NCC1(c2ccccc2)CCCC1 returned IL-1B inflam inh -4, ALOX12 inh inconclusive, DT40 TDP1 CPT 12µM*, HT1080 IDH1KD tx 5%, TDP1 cell noCPT inconclusive and HT1080NT lethal 15%.

Screening results from PubChem.
